Test results reported in PubChem BioAssay AID431 (Sanford-Burnham Center for Chemical Genomics, 2006).
In all, about 63,000 compounds went through this assay and about 1,100 (1.7%) were called active. Only a selection was taken, and actives are over-represented in it overall. Results with a measured potency or affinity are listed apart. Values without a mark were called inactive.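 The calls were made as follows: active = compounds whose percent cytotoxicity in the single-dose primary screen, scaled between solvent and toxic-drug controls, exceeds 50; inactive = the rest.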

Assay: viability loss of HPDE-C7K cells – cell-based, fluorescence, HTS, primary screen (AID 431);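 also: 0% = DMSO solvent wells and 100% = doxorubicin-treated wells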
Details: HPDE-C7K KRASV12 cells, Alamar Blue viability, 48 h; at 10 µM; active compounds read high

SMILES | cytotoxicity
COc1ccc(OC)c(NC(=O)CN2CCC(C(=O)c3ccc(C)cc3)CC2)c1 | 4.8%
O=C(O)CCCNS(=O)(=O)c1cccs1 | 8%
O=C(O)C1C2C=CC3(CN(Cc4ccncc4)C(=O)C13)O2 (stereo unspecified) | -2.7%
CCc1nc(NC2CCCCC2)c(C#N)c2c1COC(C)(C)C2 | 62% (active)
CCN=C(Nc1ccc2c(c1)OCO2)SC1CC(=O)N(c2ccccc2F)C1=O (stereo unspecified) | -6%
CCN=C1SC(CC(=O)Nc2sc3c(c2C#N)CCCC3)C(=O)N1CC (stereo unspecified) | -3.9%
CCCN(CCC)S(=O)(=O)c1ccc(C(=O)Nc2nnc(-c3cccc(OC)c3)o2)cc1 | 62.9% (active)
C=CCn1c(COc2ccccc2)nnc1SCC(=O)Nc1ccc(S(N)(=O)=O)cc1 | -13.8%
CC(=O)O[C@H]1C(=O)[C@]2(C)[C@H]([C@H](OC(=O)c3ccccc3)[C@]3(O)C[C@H](OC(=O)[C@H](O)[C@@H](NC(=O)c4ccccc4)c4ccccc4)C(C)=C1C3(C)C)[C@]1(OC(C)=O)CO[C@@H]1C[C@@H]2O | 67.2% (active)
CC(=O)C1=C(C)NC(SCC(=O)c2ccc(Cl)cc2Cl)=C(C#N)C1c1ccco1 (stereo unspecified) | 40.7%
COc1ccc(CCNC(=O)CSc2nnnn2-c2ccccc2OC)cc1OC | 6.4%
O=c1[nH]c2ccc(Cl)cc2c(-c2ccccc2)c1N1CCOCC1 | 12.4%
Nc1nc2nonc2nc1N1CCCCC1 | -2.7%
CN(CC(=O)N1CCc2ccccc21)S(=O)(=O)c1ccc(Cl)cc1 | 1.1%
Cc1ccc(-c2nnc3n2N=C(c2ccccc2)CS3)cc1 | -2.4%
COc1ccc(-n2nnnc2SCC(=O)NCCc2ccc(OC)c(OC)c2)cc1 | -3.9%
CCOC(=O)C1CCCN(c2c(NCc3ccco3)c(=O)c2=O)C1 (stereo unspecified) | 2.5%
CCOc1ccc(OCc2ccc(C(=O)O)o2)cc1 | -2.9%
c1ccc(Cn2c(SCc3nc4ccccc4s3)nnc2-c2ccco2)cc1 | 8.5%
Nc1c(C(=O)NC2CCCC2)sc2nc(-c3cccs3)ccc12 | 12.2%
CC(C)CCOc1cccc(OCC(=O)N(C)C2CCS(=O)(=O)C2)c1 (stereo unspecified) | 4.8%
CCOC(=O)c1cc2c(=O)n3cccc(C)c3nc2n(CCc2ccccc2)c1=N | -6.7%
COc1cccc(C(=O)c2sc(NC(C)C)nc2N)c1 | 72.7% (active)
CCCn1c(NC(=O)c2cccc(S(=O)(=O)N3CCCC3)c2)nc2ccccc21 | 54% (active)
CN1CCN(S(=O)(=O)c2ccc(NC(=O)c3cccs3)cc2)CC1 | -16.7%
CCOC(=O)Oc1ccc2oc(=O)cc(C)c2c1 | 10.2%

SMILES | cytotoxicity
O=C1c2ccccc2-c2nccnc21 | -3.8%
CCn1c(SCC(=O)NCCc2ccc(F)cc2)nnc1-c1cccs1 | 4.9%
O=C1CCCc2c1[nH]c1ccccc21 | -0.9%
c1ccc(Sc2nc(N3CCCCC3)nc(N3CCCCC3)n2)nc1 | -16.3%
CC(/C(O)=C(\C#N)c1nc2ccccc2n1C)N1C(=O)c2ccccc2C1=O (stereo unspecified) | 0.7%
N#Cc1c(N)nc2c(c1N)CC(=O)N2c1ccccc1-c1ccccc1 | 5.8%
COc1ccc(OC)c(Nc2nc(-c3cccs3)cs2)c1 | 54.9% (active)
Cc1ccccc1Cc1c(C)nc2c(C(=O)N3CCN(Cc4ccc5c(c4)OCO5)CC3)cnn2c1C | -9.2%
CCOC(=O)c1ccc(NC(=O)CCc2nc(-c3ccc(Cl)cc3)no2)cc1 | 0.1%
CCc1nnc(NC(=O)CSc2nc(C)c3c(c2C#N)CCCC3)s1 | 75.3% (active)
COc1cccc2cc(C(=O)C3=C(O)C(=O)N(CCCN4CCOCC4)C3c3ccncc3)oc12 (stereo unspecified) | 3.9%
COc1ccc(CCNS(=O)(=O)c2cccc(F)c2)cc1OC | -5.1%
CCN(CC)c1ccc(NC(=O)c2ccc(NC(=O)C3CCCO3)cc2)c(C)c1 (stereo unspecified) | -1.3%
CN1C(=O)CC(C(=O)Nc2ccc(F)cc2)SC1=Nc1ccc2c(c1)OCO2 (stereo unspecified) | 12.5%
Cc1cn([C@H]2C[C@H](N=[N+]=[N-])[C@@H](CO)O2)c(=O)[nH]c1=O | -5.9%
Cc1cccc(N2CCN(C(=O)c3cn(C)c(=O)c4c3c3ccccc3n4C)CC2)c1C | 88.5% (active)
O=C(Nc1ccc(C(F)(F)F)cc1)C1CCCN1S(=O)(=O)c1cccc2cccnc12 (stereo unspecified) | 16.9%
Cc1cc(NCCN2CCOCC2)n2ncc(-c3ccc(Cl)cc3)c2n1 | 17%
CS(=O)(=O)N1CCc2cc(C(=O)O)ccc21 | 8.3%
O=C1c2ccccc2NC(c2ccccc2)N1Cc1ccco1 (stereo unspecified) | -5.8%
Cn1c(=O)c2c(nc(NCc3cccnc3)n2Cc2cccc(C(F)(F)F)c2)n(C)c1=O | -17.6%
COCCSc1ccccc1C(=O)Nc1nnc(C)s1 | -9%
Nc1c(C(=O)NC2CCCC2)c2nc3ccccc3nc2n1/N=C/c1cccnc1 | 66.8% (active)
O=c1c(-c2ccccc2)coc2c(CN3CCCC3)c(O)ccc12 | -6.5%
CCOC(=O)c1cccc(C(=O)OCC)n1 | -5.9%
Cc1ccc(C(C)C)c(OCc2nnc3n2CCCCC3)c1 | -8.3%

SMILES | cytotoxicity
Brc1ccc(-c2nnc(-c3ccccc3Br)o2)cc1 | -2.3%
O=C(NCC(F)(F)F)Nc1nnc(C(F)(F)F)s1 | 12.5%
Cc1cccc(COc2ccc(/C(O)=C3\C(=O)C(=O)N(CCN(C)C)C3c3ccncc3)cc2)c1 (stereo unspecified) | 0.7%
COc1ccccc1-n1nnnc1SCc1ccccc1 | -10.6%
CCOC(=O)c1sc(NC(=O)CSc2nc3c(cc2C#N)CCCCCC3)c(C#N)c1C | 81.6% (active)
CS(=O)(=O)N1CCCC(c2nc(-c3ccc(S(=O)(=O)NCc4ccccc4)cc3)no2)C1 (stereo unspecified) | -5.6%
CC1CCN(c2nc3c(c(=O)[nH]c(=O)n3C)n2Cc2ccccc2Cl)CC1 | 8.5%
CCOC(=O)c1ccc(NC(=O)N2CCc3ccccc32)cc1 | 16.1%
O=C1CN(C(=O)c2ccc(Br)o2)C(c2ccccc2)c2cc(F)ccc2N1 (stereo unspecified) | 3%
c1ccc(-c2cc(-c3nc(-c4cccnc4)no3)c3ccccc3n2)cc1 | -19.7%
CCCCCCOC(=O)C(C#N)c1nc2ccccc2nc1N1CCN(CC)CC1 (stereo unspecified) | 5.9%
CCCOc1cccc(C(=O)Nc2cccc(NC(=O)c3ccco3)c2)c1 | 7.4%
Cc1ccc(-c2nn(C)c(=O)c3ccccc23)cc1CNC(=O)CN1CCOCC1 | 4.3%
Cc1ccc2[nH]c(=O)c(CN(Cc3ccccc3)Cc3nnnn3C3CCCC3)cc2c1 | 47.8%
COc1cc2c(cc1OC)C(C)N(C(=O)Cn1ncc3c1-c1ccccc1OC3)CC2 (stereo unspecified) | -1.4%
CN(C)S(=O)(=O)c1ccc(-c2ccccc2)cc1 | -6.1%
O=C(NCc1ccncc1)c1c(F)c(F)c(F)c(F)c1F | -8.2%
CCc1cc2c(N3CCCCC3)ncnc2s1 | -10.5%
Cc1ccc(S(=O)(=O)C(C#N)c2nc3ccccc3nc2N2CCCCC2)cc1 (stereo unspecified) | 0.6%
CCN(CC)c1ccc(-c2nn3c(-c4cccnc4)nnc3s2)cc1 | 56.4% (active)
CCOC(=O)CN(Cc1ccccc1)S(=O)(=O)c1ccc(NC(C)=O)cc1 | 8.6%
CC(=O)Oc1cccc2c1C(=O)c1c(OC(C)=O)cc(C(=O)O)cc1C2=O | 8.1%
C=CCn1cnc2c(c1=O)c1nc3ccccc3nc1n2Cc1ccccc1 | -3.7%
O=C(Nc1nnc(-c2cccs2)o1)c1cccc(F)c1 | 21.9%
COc1ccccc1/C=N/n1cnnc1 | -11.3%
CCCCOc1ccc(-c2nnn(CC(=O)NCc3ccco3)n2)cc1 | 50.9% (active)

SMILES | cytotoxicity
COC(=O)c1ccc(C)c(NS(=O)(=O)c2ccc(NC(C)=O)cc2)c1 | 4.5%
CCN1CCN(c2ncc(C(=O)Nc3cc(Cl)ccc3OC)c3ccccc23)CC1 | 75.3% (active)
Cc1ccc(N(CC(=O)Nc2ccc3c(c2)OCCO3)S(=O)(=O)c2c(C)n[nH]c2C)cc1 | 9.8%
Fc1ccccc1-c1nc(NCCCN2CCOCC2)c2ccccc2n1 | 11.7%
O=C(Nc1ccccc1-c1nc2ccccc2o1)c1ccc2c(c1)OCCO2 | 79% (active)
O=C(COC(=O)C(O)c1ccccc1)c1ccc2c(c1)OCCO2 (stereo unspecified) | -14.7%
Cn1c(=O)c2c(nc(SCC(=O)O)n2Cc2cccc(C(F)(F)F)c2)n(C)c1=O | -7.6%
COc1ccccc1NC(=O)Cc1noc(CSc2cc(C)c3ccccc3n2)n1 | -4.4%
CCCCSc1nnc(C)c(=O)[nH]1 | -3.8%
CCc1nc(Nc2ccncc2)c2oc3ccccc3c2n1 | 64.2% (active)
Cc1ccc(-c2nc3cc(C)ccc3o2)cc1 | 8.8%
COc1cccc(-c2nc(CS(=O)(=O)CC(=O)NCCC(C)C)c(C)o2)c1 | 2.6%
Cc1ccc2cc3c(N)c(C(=O)N4CCOCC4)sc3nc2c1 | -10.3%
CCOC(=O)c1ccccc1NC(=O)C1COc2ccccc2O1 (stereo unspecified) | -10.4%
CC(=O)N1CCc2c(sc(NC(=O)CN3C(=O)CCC3=O)c2C(N)=O)C1 | 0.3%
CCOc1ccc(Cn2c(=O)oc3ccc(C)cc32)cc1OC | -2.4%
CCCCn1c(SCc2ncc(-c3ccccc3)o2)nc2cc(S(N)(=O)=O)ccc21 | 53.1% (active)
Cc1ccc(C2(C(F)(F)F)NC(=O)N3CCN=C3S2)cc1 (stereo unspecified) | 76.6% (active)
CCCn1c(NC(=O)c2ccc(Cl)c(S(=O)(=O)N3CCCC3)c2)nc2ccccc21 | 37.6%
CCOc1ccc(C2CC(c3ccc(OC)cc3)n3ncnc3N2)cc1 (stereo unspecified) | -6.4%
CC(=O)NC(c1ccco1)c1ccc2cccnc2c1O (stereo unspecified) | 23.7%
CCCCc1c(C)nc(N)[nH]c1=O | 1.6%
O=C1C(C=NCCCn2ccnc2)=C(O)c2ccccc21 | 1%
